{"source": "PubChem BioAssay AID493248", "about": "(Broad Institute, 2011)", "note": "Hit rate of the full screen: of about 2,300 compounds, about 1,400 (61%) were called active. Another 7% or so got no clear call; they are omitted. No rule for the calls is given here. So high a share suggests a set chosen from earlier hits. The list is a sample of the results. Measured potencies and affinities stand elsewhere."}
{"molecular_target": "FAD-linked sulfhydryl oxidase ALR (Homo sapiens) (UniProt P55789)", "sequence (P55789 whole entry, looked up)": "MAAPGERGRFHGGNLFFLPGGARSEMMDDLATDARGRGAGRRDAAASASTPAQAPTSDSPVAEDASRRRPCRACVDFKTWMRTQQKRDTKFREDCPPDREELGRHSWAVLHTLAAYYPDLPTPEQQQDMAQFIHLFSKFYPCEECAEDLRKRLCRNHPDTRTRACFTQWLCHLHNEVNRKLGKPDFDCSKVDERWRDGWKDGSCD", "test": "ALR-catalysed DTT oxidation blockers – biochemical, H2O2 detection, luminescence, cherry-pick, dose response (AID 493248)", "settings": "purified ALR, H2O2 HRP-luminol luminescence; at 10 µM (top of the series)", "units": {"activity change, negative = inhibition": "%"}}
{"smiles": "Cc1nn(C(C)C(=O)N/N=C/c2ccc(N(C)C)cc2)c(C)c1[N+](=O)[O-]", "note": "(stereo not given)", "activity change, negative = inhibition": -45.7}
{"smiles": "COc1cccc(Oc2cn[nH]c2-c2ccc(O)cc2O)c1", "activity change, negative = inhibition": -53.3}
{"smiles": "COc1ccccc1-c1c(-c2ccc(O)cc2O)n[nH]c1C(F)(F)F", "activity change, negative = inhibition": 267}
{"smiles": "Cc1cc(/C=C2\\C(=N)N3N=CSC3=NC2=O)c(C)n1Cc1ccccc1", "activity change, negative = inhibition": -36.4}
{"smiles": "Cn1nnnc1SCc1csc(Nc2ccccc2)n1", "activity change, negative = inhibition": -51.7}
{"smiles": "CCN1C(=O)/C(=C/N(C)C)c2ccccc21", "activity change, negative = inhibition": 14.1}
{"smiles": "CCCCC(=O)Nc1ccnc(-c2cccnc2)n1", "activity change, negative = inhibition": 34}
{"smiles": "Cc1ccc(-c2sc(-c3cccnc3)nc2CC(=O)O)cc1", "activity change, negative = inhibition": -3.54}
{"smiles": "Cc1ccc(-c2nc(-c3ccc(Cl)cc3)sc2CC(=O)O)c(C)c1", "activity change, negative = inhibition": -95.8}
{"smiles": "O=C(Cc1cccs1)N/N=C\\c1ccc(O)cc1", "activity change, negative = inhibition": -96.8}
{"smiles": "CN(C)c1cccc2c(/C=N/O)ccc(N(C)C)c12", "activity change, negative = inhibition": 3.9}
{"smiles": "Cc1ccc(C(=O)Nc2cccc([N+](=O)[O-])c2)cc1S(=O)(=O)Nc1ccc(C(=O)O)cc1", "activity change, negative = inhibition": -15}
{"smiles": "COc1cccc2sc(Nc3nnc(-c4ccccc4Cl)o3)nc12", "activity change, negative = inhibition": -55.9}
{"smiles": "Cc1onc(C(=O)N2CCN(c3ccccc3)CC2)c1[N+](=O)[O-]", "activity change, negative = inhibition": -51.4}
{"smiles": "Cc1noc(C(=O)N2CCN(c3ccccc3)CC2)c1Cl", "activity change, negative = inhibition": -27.4}
{"smiles": "c1ccc2c(c1)CC(N1CCCCC1)c1ccccc1N2", "note": "(stereo not given)", "activity change, negative = inhibition": -14.9}
{"smiles": "C=CCNC(=O)c1ccccc1S(=O)c1ccccc1C#N", "note": "(stereo not given)", "activity change, negative = inhibition": -6.74}
{"smiles": "Nc1nc(CN2CCN(C(=O)c3ccco3)CC2)nc(Nc2cccc(Cl)c2)n1", "activity change, negative = inhibition": -24.8}
{"smiles": "CN1CCN(S(=O)(=O)c2ccc(N)cc2)CC1", "activity change, negative = inhibition": -29.3}
{"smiles": "Brc1ccc(-c2ncc3ccccn23)cc1", "activity change, negative = inhibition": -33.1}
{"smiles": "Cc1nn(C)c(Sc2ccccc2N)c1[N+](=O)[O-]", "activity change, negative = inhibition": -39.9}
{"smiles": "O=[N+]([O-])c1ccc2c(c1)CNc1ccccc1O2", "activity change, negative = inhibition": -57.2}
{"smiles": "O=C(O)c1ccccc1CSC1=NCCS1", "activity change, negative = inhibition": -98.5}
{"smiles": "CC(=O)Nc1ccc(SC[C@H](CC(C)C)N2CCN(CC(C)C)CCC2=O)cc1", "activity change, negative = inhibition": 0.961}
{"smiles": "O=C(O)c1ccc(-n2c(/C=C/c3cccc([N+](=O)[O-])c3)nc3ccccc3c2=O)cc1", "activity change, negative = inhibition": -30.3}
{"smiles": "CC1CCN(CCCNC(=O)c2ccc(CSCc3cccc(Cl)c3)o2)CC1", "activity change, negative = inhibition": 26.9}
{"smiles": "O=C(c1ccc(CS(=O)Cc2ccccc2Cl)o1)N1CCN(c2cccc(Cl)c2)CC1", "note": "(stereo not given)", "activity change, negative = inhibition": 45.7}
{"smiles": "O=C(c1ccc(CS(=O)(=O)c2ccc(Br)cc2)o1)N1CCCC1", "activity change, negative = inhibition": 43.5}
{"smiles": "COc1cccc(N2CCN(C(=O)c3cc(C)oc3C)CC2)c1", "activity change, negative = inhibition": -48.7}
{"smiles": "COc1ccc(-c2coc3cc(O)ccc3c2=O)cc1O", "activity change, negative = inhibition": -45.2}
{"smiles": "COC(=O)c1c(-c2ccc(C)cc2)csc1N", "activity change, negative = inhibition": -4.41}
{"smiles": "COc1ccccc1C(=O)Nc1nc2nc(-c3ccccc3)cc(=O)n2[nH]1", "activity change, negative = inhibition": -46.5}
{"smiles": "Cc1oc(-c2ccccc2)cc1C(=O)Nc1cccc(C(=O)O)c1", "activity change, negative = inhibition": -45.5}
{"smiles": "Cc1cccc(C(=O)Nc2ccc(O)cc2)c1", "activity change, negative = inhibition": -86.3}
{"smiles": "Cc1cc(C)nc(NS(=O)(=O)c2ccc(NC(=O)Cc3ccccc3F)cc2)n1", "activity change, negative = inhibition": -98.5}
{"smiles": "c1ccc(CCCN2CCN(c3ccccc3)CC2)cc1", "activity change, negative = inhibition": -9.66}
{"smiles": "COC(=O)c1ccc(NC(=O)CN2CCN(c3ccccc3)CC2)cc1", "activity change, negative = inhibition": -30.3}
{"smiles": "Cc1nc2nc(C)c(CCC(=O)N3CCN(c4ccccc4)CC3)c(C)n2n1", "activity change, negative = inhibition": -54.1}
{"smiles": "O=C(CCCC1=NS(=O)(=O)c2ccccc2N1)N1CCN(c2ccc(Cl)cc2)CC1", "activity change, negative = inhibition": -50.1}
{"smiles": "Cc1nn(-c2ccccc2)c2nc(-c3ccco3)cc(C(=O)O)c12", "activity change, negative = inhibition": -53.4}
{"smiles": "COC(=O)c1ccc(CSc2ncnc3c2nnn3-c2ccc(F)cc2)o1", "activity change, negative = inhibition": -6.9}
{"smiles": "COC(=O)c1ccc(CSc2nc3ccc(Cl)cc3[nH]2)o1", "activity change, negative = inhibition": -47.5}
{"smiles": "O=C1c2cc(O)c(O)cc2S(=O)(=O)C1c1ccccc1", "note": "(stereo not given)", "activity change, negative = inhibition": -13}
{"smiles": "COc1ccc(-n2cnnc2SCc2cnc(-c3ccccc3)s2)cc1", "activity change, negative = inhibition": -99.2}
{"smiles": "Cc1nc2ccc(NC(=O)c3ccco3)cc2nc1C", "activity change, negative = inhibition": -98.9}
{"smiles": "Oc1ccc(C2C[C@H]3CC[C@@H]2C3)cc1O", "note": "(stereo not given in full)", "activity change, negative = inhibition": 0.253}
{"smiles": "O=C(O)CCCN1C(=O)/C(=C\\C(Cl)=C\\c2ccccc2)SC1=S", "activity change, negative = inhibition": -28.9}
{"smiles": "CN(C)c1ccc(N2CC(C)(C)C2=O)cc1", "activity change, negative = inhibition": 9.24}
{"smiles": "Cc1cccn2cc(-c3cccc(S(=O)(=O)N4CCCCC4)c3)nc12", "activity change, negative = inhibition": -98.3}
{"smiles": "Cc1cc(C)c2ccc(N)nc2c1O", "activity change, negative = inhibition": -14.6}
{"smiles": "COc1cc(C)nc(Oc2ccc(/C=N/O)cc2)n1", "activity change, negative = inhibition": -95.2}
{"smiles": "CCN1CCN(C(=O)Nc2ccc(Cc3ccc(NC(=O)N4CCN(CC)CC4)cc3)cc2)CC1", "activity change, negative = inhibition": -18.9}
{"smiles": "COCc1nnc(NC(=O)c2ccc(S(=O)(=O)N3CCCc4ccccc43)cc2)o1", "activity change, negative = inhibition": -34.2}
{"smiles": "CCCC(O)(c1ccc(OC)cc1)C(CN(C)C)c1ccccc1", "note": "(stereo not given)", "activity change, negative = inhibition": 4.55}
{"smiles": "Nc1ccccc1Nc1c(F)c(F)nc(F)c1Cl", "activity change, negative = inhibition": -37.7}
{"smiles": "Cc1ccc[n+](-c2nc([O-])sc2/C=N/Nc2ccc([N+](=O)[O-])cc2)c1", "activity change, negative = inhibition": -43.9}
{"smiles": "O=C(NCc1ccco1)C1CC(=O)N(c2ccc(O)cc2)C1", "note": "(stereo not given)", "activity change, negative = inhibition": -85.4}
{"smiles": "O=C(CNC(=O)c1ccco1)Nc1ccc(N2CCCCCC2)cc1", "activity change, negative = inhibition": -0.183}
{"smiles": "O=C(CN1CCN(c2ccc(O)cc2)CC1)Nc1cc(S(=O)(=O)N2CCCC2)ccc1Cl", "activity change, negative = inhibition": -40.9}
{"smiles": "COc1cc(/C=C/c2sc3ccccc3[n+]2CCCS(=O)(=O)[O-])ccc1O", "activity change, negative = inhibition": -105}
{"smiles": "Nc1nc(-c2ccc3c(c2)CCCC3)cs1", "activity change, negative = inhibition": -97}
{"smiles": "COc1ccc2c(c1)c1ncn(CCc3ccccc3)c(=O)c1n2C", "activity change, negative = inhibition": -0.427}
{"smiles": "O=c1[nH]c(=S)[nH]c2sccc12", "activity change, negative = inhibition": -34.4}
{"smiles": "Cc1ccc(CNC(=O)c2ccc(CS(=O)Cc3ccccc3Cl)o2)cc1", "note": "(stereo not given)", "activity change, negative = inhibition": -1.87}
{"smiles": "O=c1oc2c3c4c(cc2s1)CCCN4CCC3", "activity change, negative = inhibition": -13.7}
{"smiles": "Cc1ccc(N2CCN(S(=O)(=O)c3ccc4c(c3)NC(=O)C(C)C(=O)N4)CC2C)cc1", "note": "(stereo not given)", "activity change, negative = inhibition": -30.2}
{"smiles": "CC(C)n1cc(C(=O)N2CCCC(N3CCN(c4cccc(Cl)c4)CC3)C2)cn1", "note": "(stereo not given)", "activity change, negative = inhibition": -43.2}
{"smiles": "Cc1cccc(N2CCN(C(=O)Cn3sc4nc(C)cc(C)c4c3=O)CC2C)c1", "note": "(stereo not given)", "activity change, negative = inhibition": -57.4}
{"smiles": "O=c1oc2ccccc2cc1-c1ccc(O)cc1O", "activity change, negative = inhibition": 371}
{"smiles": "Cn1cc(Cl)c(-c2n[nH]c(=S)n2-c2ccc(F)cc2)n1", "activity change, negative = inhibition": 18.2}
{"smiles": "Cc1c(Cl)c(-c2n[nH]c(=S)n2CC(C)C)nn1C", "activity change, negative = inhibition": -54.1}
{"smiles": "CC(C)(C)c1ccc(Oc2ccc(N)cn2)cc1", "activity change, negative = inhibition": 49.2}
{"smiles": "CC(C)(C)c1ccc(C(=O)Oc2ccccc2CCC(=O)O)cc1", "activity change, negative = inhibition": -56}
{"smiles": "CC1CCN(C(=S)c2ccc(O)cc2)CC1", "activity change, negative = inhibition": -30}
{"smiles": "CN(C)c1ccc(C(=O)N2CCCC2)cc1", "activity change, negative = inhibition": -10.3}
